Results taken from PubChem BioAssay.
Active and inactive are the calls of the source.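 The calls were made as follows, unless noted: active = z-score of at least 1.8 in each of two replicates, scored against plate mean and spread of sample wells; inactive = the rest.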

Legend:
[1] = MELAS cybrid and Rieske KO viability enhancers – cell-based, MELAS cybrids, Rieske KO mouse fibroblasts, CellTiter-Glo, primary screen (AID 1508586;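 active = mean z-score across replicates of 1.96 or higher in either the MELAS or the Rieske mutant cell line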;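 also: test concentration not given here; z relative to plate mean and SD of compound and empty wells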); settings: low glucose
[2] = galactose survival enhancers in mitochondrial complex I cybrids – cell-based, galactose medium, ATP luminescence, primary screen (AID 1645843); settings: complex I mutant cybrid cells, 72 h, stronger effect = higher value;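 also: positive z means more ATP and so rescue of galactose-driven cybrid death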
[3] = MELAS cybrid survival, CellTiter-Glo 48 h, stronger effect = higher value
[4] = Rieske KO mouse fibroblast survival, CellTiter-Glo 72 h

| SMILES | z-score [1, 3] | z-score [1, 4] | z-score [2] |
| --- | --- | --- | --- |
| CN(C)C1CCN(C(=O)c2cc(-c3ccccc3)cc(S(=O)(=O)N3CCSCC3)c2)C1 (stereo not given) | 0.666 (inactive) | 0.00446 | 0.465 (inactive) |
| CC(C)C[C@H]1C(=O)N2CCN(Cc3cnn(-c4ccccc4)c3)C[C@@H]2C(=O)N1C | 0.221 (inactive) | -0.165 | -0.345 (inactive) |
| COC(=O)c1c(NC(=O)c2cccnc2)c2cc(NCc3ccc4c(c3)CCO4)cnc2n1CC(C)C | -0.55 | 3.72 | -1.61 (inactive) |
| CCn1cc(CN2CCN3C(=O)[C@@H]4C[C@@H](O)CN4C(=O)[C@H]3C2)c(C)n1 | -0.258 (inactive) | -0.193 | -0.705 (inactive) |
| Cc1nn(C)cc1CNc1cc(C(=O)NCc2cn3ccccc3n2)cc(S(=O)(=O)NC(C)C)c1 | -0.236 (inactive) | -0.702 | -0.11 (inactive) |
| COc1ccc(CCNC2CCc3c(c(C(=O)N(C)C)nn3CC3CCCCC3)C2)cc1 (stereo not given) | -0.342 (inactive) | 0.349 | -1.19 (inactive) |
| CC(C)[C@@H]1NC(=O)[C@H]2CN(C(=O)c3ccccc3Cl)CCN2C1=O | -0.296 (inactive) | -0.445 | 1.57 (inactive) |
| CC[C@@H]1NC(=O)[C@H]2CN(CCC(C)C)CCN2C1=O | 0.225 (inactive) | 0.0851 | -0.555 (inactive) |
| CCN1C(=O)N(C)C(=O)C12CCN(Cc1cc3oc(C)c(-c4ccccc4)c3cc1OC)CC2 | -0.0202 (inactive) | -0.474 | 1.74 (inactive) |
| CN(Cc1cscn1)C(=O)c1nn(CC2CC2)c2c1CN(C(=O)Cn1cnc3ccccc31)CC2 | 0.533 (inactive) | -0.0924 | -0.19 (inactive) |
